This assay concerns the target AT4G31550 (Arabidopsis thaliana, UniProt Q9SV15 228-325). Put plainly: DPI-ELISA; DPI-ELISA, streptavidin 384-well plate, 1-2 pmol biotinylated dsDNA per well, crude native E. coli extract, anti-His detection; buffer as in Brand et al. [46],; high values mean tight binding. The following applies: tags: C-terminal His (pET-DEST42); label: 5' biotin on forward strand; dsDNA, one strand shown. For orientation: ELISA stands for enzyme-linked immunosorbent assay.
Sequence of AT4G31550 (Q9SV15 228-325): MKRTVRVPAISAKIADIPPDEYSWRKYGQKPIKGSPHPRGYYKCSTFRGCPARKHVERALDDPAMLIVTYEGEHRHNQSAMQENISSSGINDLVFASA
As to AAAAAATGCAACGCTCCTTTCCCGCTAAAA, the binding signal was found to be 0.535 ± 0.106 absorbance.
In turn, AAAAAAATCCCACTTCATTCTAAAAA had a binding signal of 0.6 ± 0.0707 absorbance.
In the case of AAAAAAATCATCCTATTGTTGCTGTCAAAA, the binding signal is 0.665 ± 0.12 absorbance.
The result for AAAAAATGTCGGCTGTTAGGATATCGAAAA reads 0.625 ± 0.0495 absorbance; that for AAAAAAGGAAGTACTGACGATCTGGAAAAA, 0.615 ± 0.148 absorbance.
The same measure for AAAAAAACACCTGTATAGCATGGACGAAAA: 0.73 ± 0.0707 absorbance.
In turn, AAAAAACATTGATAAAATCTCCAGGCAAAA yielded a binding signal of 0.63 ± 0.141 absorbance.
AAAAAAGGGCCCACTATCGACGTCAAAA: the binding signal stood at 0.605 ± 0.134 absorbance.
AAAAAATTCTTTTTTCTTCAAGGTCTAAAA returned a binding signal of 0.565 ± 0.0212 absorbance.
The result for AAAAAAGGGTCGCTGTGAGCTCATGAAAAA reads 0.575 ± 0.12 absorbance; that for AAAAAAATGTTCAAGCTCGATCTACAAAAA, 0.63 ± 0.127 absorbance; that for AAAAAAGGTAGTCACATTACGAGGGTAAAA, 0.555 ± 0.0354 absorbance.
The result for AAAAAATCCACGACTCAGCAGCTCTTAAAA reads 0.68 ± 0.0707 absorbance; that for AAAAAATAGACCCTGACCCACCATTGAAAA, 0.71 ± 0.113 absorbance; that for AAAAAATAGTGTGATTGGTATCCAGTAAAA, 0.645 ± 0.0495 absorbance.
In turn, AAAAAAAGGTCATTGCTGCTGGTGTTAAAA displayed a binding signal of 0.735 ± 0.106 absorbance.
Take AAAAAATCGGGCCCCGTTAGCACTCTAAAA: the binding signal is 0.665 ± 0.12 absorbance.
Sequence AAAAAAGTGTGTGGCTCAGGATTCCCAAAA yielded a binding signal of 0.55 ± 0.0849 absorbance.
The result for AAAAAATTACTTCTCCCTTCCTTTGCAAAA reads 0.605 ± 0.163 absorbance.
The result for AAAAAATGACCAGGCCTCGAGCAAAAA reads 0.665 ± 0.0636 absorbance; that for AAAAAAATATTTGAGCTAGGTTATCAAAAA, 0.57 ± 0.113 absorbance; that for AAAAAAACATCCACACCCGCGGCGCGAAAA, 0.56 ± 0.141 absorbance.
AAAAAATAATTACAAGTCGGCTCCACAAAA displayed a binding signal of 0.69 ± 0.0707 absorbance.
For the sequence AAAAAAGTACATGCGTAGATAATGTTAAAA, the binding signal was 0.59 ± 0.127 absorbance.
